Results published in PubChem BioAssay (EPA / NIEHS).
Records with an inconclusive call do not appear. Activity calls are given as the source filed them. The calls were made as follows, unless noted: active = hit-call score of the fitted dose curve at least 0.9, where 1 is the maximum; inactive = score below 0.9.

Legend:
[1] = ATG_Hpa5_TRANS: Attagene TRANS-FACTORIAL HepG2 Assay for human GAL4-Hpa5 Hepatocyte Transcription Factor Basal Promoter (AID 2282975; active = hit-call score of the fitted dose curve at least 0.9, where 1 is the maximum;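 also: hits are increases in reporter mRNA over DMSO baseline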); details: HepG2 Attagene GAL4-Hpa5 transcription reporter
Outline: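 Basal-promoter GAL4 background control within the HepG2 trans-factorial panel of transiently transfected reporter units. Reporter mRNA is measured 24 h after dosing by RT-PCR and capillary electrophoresis, fitted for gain of signal versus DMSO.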

[2] = biological target: Estrogen-related receptor gamma (Homo sapiens) (UniProt P62508); assay: ATG_ERRg_TRANS: Attagene TRANS-FACTORIAL HepG2 Assay for human Estrogen-Related Receptor gamma (ERRg) (AID 2282977; active = hit-call score of the fitted dose curve at least 0.9, where 1 is the maximum;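 also: hits increase reporter signal over DMSO so potencies reflect activators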); details: HepG2 Attagene TRANS reporter, ERRg transactivation
Chain of Estrogen-related receptor gamma (Homo sapiens) (P62508 whole entry, looked up, the tested form may be a part): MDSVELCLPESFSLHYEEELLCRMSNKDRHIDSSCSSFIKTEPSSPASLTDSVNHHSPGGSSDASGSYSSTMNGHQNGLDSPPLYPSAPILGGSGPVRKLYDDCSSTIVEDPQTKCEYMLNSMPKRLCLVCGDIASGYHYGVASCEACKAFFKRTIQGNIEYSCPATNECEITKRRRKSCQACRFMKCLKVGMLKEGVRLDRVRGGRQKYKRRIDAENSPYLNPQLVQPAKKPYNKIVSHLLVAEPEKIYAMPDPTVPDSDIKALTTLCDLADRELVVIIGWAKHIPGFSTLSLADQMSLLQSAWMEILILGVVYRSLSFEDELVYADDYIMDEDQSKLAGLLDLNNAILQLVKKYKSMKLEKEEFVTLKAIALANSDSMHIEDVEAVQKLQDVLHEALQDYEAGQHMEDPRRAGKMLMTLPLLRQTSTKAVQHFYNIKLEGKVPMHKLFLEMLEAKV
Outline: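 Transient HepG2 transfectants, 24 h compound exposure, GAL4-UAS reporter mRNA by RT-PCR/6-FAM labelling/capillary electrophoresis; positive direction vs DMSO.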

[3] = biological target: Oxysterols receptor LXR-alpha (Homo sapiens) (UniProt Q13133); assay: ATG_LXRa_TRANS: Attagene TRANS-FACTORIAL HepG2 Assay for human Liver X Receptor alpha (LXRa) (AID 2282980; active = hit-call score of the fitted dose curve at least 0.9, where 1 is the maximum); details: HepG2 Attagene TRANS reporter, LXRa transactivation
Chain of Oxysterols receptor LXR-alpha (Homo sapiens) (Q13133 whole entry, looked up, the tested form may be a part): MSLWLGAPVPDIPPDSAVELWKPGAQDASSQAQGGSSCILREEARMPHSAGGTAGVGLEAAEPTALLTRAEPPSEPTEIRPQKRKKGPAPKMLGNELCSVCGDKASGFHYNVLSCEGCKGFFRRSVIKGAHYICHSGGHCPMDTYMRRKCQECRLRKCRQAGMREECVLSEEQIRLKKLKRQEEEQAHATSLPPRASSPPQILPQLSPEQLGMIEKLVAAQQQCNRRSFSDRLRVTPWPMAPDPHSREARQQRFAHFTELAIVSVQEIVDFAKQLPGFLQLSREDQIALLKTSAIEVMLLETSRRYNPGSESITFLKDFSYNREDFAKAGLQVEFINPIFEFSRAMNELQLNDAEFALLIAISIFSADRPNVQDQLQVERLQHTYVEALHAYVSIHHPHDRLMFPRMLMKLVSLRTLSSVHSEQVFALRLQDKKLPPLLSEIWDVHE
Outline: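 Transfect HepG2 with GAL4-UAS multiplex reporter constructs (TRANS format, chimeric receptor-GAL4); treat 24 h; extract RNA, reverse-transcribe, PCR-amplify, FAM-label, HpaI-digest; resolve fragments by capillary electrophoresis. Upward response vs DMSO.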

[4] = biological target: Oxysterols receptor LXR-beta (Homo sapiens) (UniProt P55055); assay: ATG_LXRb_TRANS: Attagene TRANS-FACTORIAL HepG2 Assay for human Liver X Receptor beta (LXRb) (AID 2282981; active = hit-call score of the fitted dose curve at least 0.9, where 1 is the maximum); details: HepG2 Attagene TRANS GAL4-LXRb reporter, mRNA
Outline: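 HepG2 cells transiently transfected with multiple reporter transcription units carrying chimeric NR-Gal4 proteins acting on GAL4-UAS reporters; compound exposure 24 h. Reporter mRNA quantified by RT-PCR, 6-FAM labelling, HpaI digestion and capillary electrophoresis; gain of signal versus DMSO.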

[5] = biological target: Hepatocyte nuclear factor 4-alpha (Homo sapiens) (UniProt P41235); assay: ATG_HNF4a_TRANS: Attagene TRANS-FACTORIAL HepG2 Assay for human Hepatocyte Nuclear Factor 4 alpha (HNF4a) (AID 2282982; active = hit-call score of the fitted dose curve at least 0.9, where 1 is the maximum); details: HepG2 HNF4a transactivation reporter, mRNA readout
Chain of Hepatocyte nuclear factor 4-alpha (Homo sapiens) (P41235 whole entry, looked up, the tested form may be a part): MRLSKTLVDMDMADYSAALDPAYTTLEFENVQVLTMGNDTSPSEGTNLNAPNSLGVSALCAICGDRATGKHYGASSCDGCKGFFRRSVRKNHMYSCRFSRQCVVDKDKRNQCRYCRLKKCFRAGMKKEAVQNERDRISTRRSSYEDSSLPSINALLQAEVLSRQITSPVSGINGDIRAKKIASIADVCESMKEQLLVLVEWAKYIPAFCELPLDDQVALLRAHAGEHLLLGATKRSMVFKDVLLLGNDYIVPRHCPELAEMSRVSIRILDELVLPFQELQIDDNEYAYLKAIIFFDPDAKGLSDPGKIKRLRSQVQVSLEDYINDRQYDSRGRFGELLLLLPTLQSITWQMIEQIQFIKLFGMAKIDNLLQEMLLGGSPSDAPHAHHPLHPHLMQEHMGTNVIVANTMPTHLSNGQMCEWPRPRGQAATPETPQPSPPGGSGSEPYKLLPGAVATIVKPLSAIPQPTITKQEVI
Outline: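 HepG2 cells transiently transfected with multiplexed GAL4-UAS reporter units responsive to chimeric NR-GAL4 proteins; compound exposure 24 h. Reporter mRNA quantified by RT-PCR, 6-FAM labelling, HpaI digestion and capillary electrophoresis; gain of signal versus DMSO baseline.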

[6] = ATG_M_06_TRANS: Attagene TRANS-FACTORIAL HepG2 Assay for M06 Transcription Factor (Internal Marker) (AID 2282983; active = hit-call score of the fitted dose curve at least 0.9, where 1 is the maximum;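 also: reporter transcript level by RT-PCR then capillary electrophoresis fluorescence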); details: HepG2 Attagene TRANS M06 internal marker reporter
Outline: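 Transfect HepG2 with MRTUs → dose compounds 24 h → isolate RNA, oligo(dT) RT → PCR with reporter primers → 6-FAM primer extension → HpaI digest → CE fragment analysis. Positive direction vs DMSO.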

[7] = biological target: Nuclear receptor subfamily 4 group A member 2 (Homo sapiens) (UniProt P43354); assay: ATG_NURR1_TRANS: Attagene TRANS-FACTORIAL HepG2 Assay for human Nuclear Receptor Related Protein 1 (NURR1) (AID 2282985; active = hit-call score of the fitted dose curve at least 0.9, where 1 is the maximum); details: HepG2 Attagene TRANS reporter, mRNA readout
Chain of Nuclear receptor subfamily 4 group A member 2 (Homo sapiens) (P43354 whole entry, looked up, the tested form may be a part): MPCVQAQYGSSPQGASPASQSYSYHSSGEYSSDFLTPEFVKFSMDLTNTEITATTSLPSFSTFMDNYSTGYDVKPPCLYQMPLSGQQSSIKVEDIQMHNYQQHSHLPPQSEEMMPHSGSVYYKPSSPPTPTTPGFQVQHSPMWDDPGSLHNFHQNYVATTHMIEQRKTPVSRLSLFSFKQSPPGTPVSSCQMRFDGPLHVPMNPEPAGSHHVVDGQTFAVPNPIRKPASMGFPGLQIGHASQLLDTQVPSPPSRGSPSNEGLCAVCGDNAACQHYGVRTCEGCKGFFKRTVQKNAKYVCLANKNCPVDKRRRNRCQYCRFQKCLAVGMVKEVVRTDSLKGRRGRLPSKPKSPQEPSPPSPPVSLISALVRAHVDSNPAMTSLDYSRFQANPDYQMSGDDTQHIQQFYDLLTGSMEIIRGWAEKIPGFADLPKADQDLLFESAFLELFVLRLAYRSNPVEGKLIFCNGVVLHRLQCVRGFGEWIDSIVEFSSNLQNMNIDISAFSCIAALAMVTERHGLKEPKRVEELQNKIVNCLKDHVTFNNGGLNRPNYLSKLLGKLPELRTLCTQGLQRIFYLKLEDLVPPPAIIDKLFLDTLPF
Outline: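 HepG2 cells transiently transfected with GAL4-UAS reporter units and chimeric NR-Gal4 constructs; chemical exposure 24 h. Reporter mRNA quantified by RT-PCR, fluorescent labelling and capillary electrophoresis; gain of signal fitted relative to DMSO baseline.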

[8] = biological target: Transcriptional activator Myb (Homo sapiens) (UniProt P10242); assay: ATG_Myb_CIS: Attagene CIS-FACTORIAL HepG2 Assay for human Myeloblastosis (Myb) Proto-Oncogene Transcription Factor (AID 2282986); details: HepG2 Attagene CIS-FACTORIAL Myb reporter transcription; actives raise or lower the signal
Chain of Transcriptional activator Myb (Homo sapiens) (P10242 whole entry, looked up): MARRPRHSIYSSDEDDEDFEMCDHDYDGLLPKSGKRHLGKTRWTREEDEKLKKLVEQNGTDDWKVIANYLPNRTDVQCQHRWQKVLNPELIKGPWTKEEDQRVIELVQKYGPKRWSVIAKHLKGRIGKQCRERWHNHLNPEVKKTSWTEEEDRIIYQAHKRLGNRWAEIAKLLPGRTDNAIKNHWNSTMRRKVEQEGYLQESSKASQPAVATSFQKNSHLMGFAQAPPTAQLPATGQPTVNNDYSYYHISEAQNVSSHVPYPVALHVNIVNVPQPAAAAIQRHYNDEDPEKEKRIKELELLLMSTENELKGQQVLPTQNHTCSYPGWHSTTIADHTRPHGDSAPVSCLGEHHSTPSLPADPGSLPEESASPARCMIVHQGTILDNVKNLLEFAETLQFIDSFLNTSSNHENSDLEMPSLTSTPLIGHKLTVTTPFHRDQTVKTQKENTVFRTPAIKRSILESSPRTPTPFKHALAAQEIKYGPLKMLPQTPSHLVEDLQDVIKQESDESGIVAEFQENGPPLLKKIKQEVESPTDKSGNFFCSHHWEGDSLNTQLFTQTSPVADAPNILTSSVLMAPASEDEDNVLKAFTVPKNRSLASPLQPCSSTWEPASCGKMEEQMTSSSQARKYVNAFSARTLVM
Outline: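 Multiplexed cis-reporter system in HepG2: transient transfection, 24 h treatment, mRNA readout by RT-PCR and capillary electrophoresis. Both increases and decreases are scored versus DMSO negative control.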

[9] = ATG_NFI_CIS: Attagene CIS-FACTORIAL HepG2 Assay for human Nuclear Factor I (NFI) (AID 2282989); details: HepG2 cis-regulatory reporter, NFI response element transcription; actives raise or lower the signal
Outline: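 After transient transfection of HepG2 with cis-promoter reporter constructs and 24 h dosing, RNA is reverse-transcribed, amplified, 6-FAM end-labelled and HpaI-digested before capillary analysis. Bidirectional curve fitting against DMSO.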

[10] = biological target: Myc proto-oncogene protein (Homo sapiens) (UniProt P01106); assay: ATG_Myc_CIS: Attagene CIS-FACTORIAL HepG2 Assay for human Myelocytomatosis (Myc) Proto-Oncogene Transcription Factor (AID 2282990); details: HepG2, Attagene cis-reporter transcription factor activity; actives raise or lower the signal
Chain of Myc proto-oncogene protein (Homo sapiens) (P01106 whole entry, looked up): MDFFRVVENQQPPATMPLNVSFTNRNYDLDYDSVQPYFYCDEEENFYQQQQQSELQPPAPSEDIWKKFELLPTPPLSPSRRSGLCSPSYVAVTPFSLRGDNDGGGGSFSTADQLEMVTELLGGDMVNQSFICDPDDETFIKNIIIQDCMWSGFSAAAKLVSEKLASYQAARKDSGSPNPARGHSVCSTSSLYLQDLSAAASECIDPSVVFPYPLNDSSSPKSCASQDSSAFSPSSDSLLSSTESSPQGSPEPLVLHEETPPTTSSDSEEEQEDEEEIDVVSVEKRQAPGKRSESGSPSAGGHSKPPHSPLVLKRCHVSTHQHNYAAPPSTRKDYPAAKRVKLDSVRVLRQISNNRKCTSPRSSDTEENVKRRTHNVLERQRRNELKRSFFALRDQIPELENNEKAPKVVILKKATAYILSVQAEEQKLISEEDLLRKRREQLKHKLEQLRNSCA
Outline: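 DMSO-normalised, bidirectionally fitted reporter mRNA signal. HepG2 cells transfected with cis reporter constructs, treated 24 h; transcripts detected by RT-PCR, 6-FAM primer extension and CE.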

[11] = ATG_NRF2_ARE_CIS: Attagene CIS-FACTORIAL HepG2 Assay for human Nuclear Factor Erythroid 2 Related Factor 2 (NFR2) response to Antioxidant Response Elements (ARE) (AID 2282992); details: HepG2 Attagene ARE/NRF2 reporter, transcription factor activity; actives raise or lower the signal
Outline: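 Cis-factorial assay: transfected HepG2 reporter library, 24 h dosing, mRNA readout via RT-PCR/CE; DMSO-referenced bidirectional analysis.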

[12] = ATG_Oct_MLP_CIS: Attagene CIS-FACTORIAL HepG2 Assay for human Octamer-Binding Transcription Factor (Oct) (AID 2282993); details: HepG2 Attagene cis-factorial Oct reporter, mRNA; actives raise or lower the signal
Outline: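 Cells of the HepG2 line express promoter-controlled reporter sequences whose mRNA levels, after 24 h treatment, are measured by RT-PCR and capillary electrophoresis. Increases and decreases are scored relative to DMSO.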

[13] = biological target: Cellular tumor antigen p53 (Homo sapiens) (UniProt P04637); assay: ATG_p53_CIS: Attagene CIS-FACTORIAL HepG2 Assay for human p53 Transcription Factor (AID 2282994); details: HepG2 p53 cis-element reporter, Attagene mRNA; actives raise or lower the signal
Chain of Cellular tumor antigen p53 (Homo sapiens) (P04637 whole entry, looked up): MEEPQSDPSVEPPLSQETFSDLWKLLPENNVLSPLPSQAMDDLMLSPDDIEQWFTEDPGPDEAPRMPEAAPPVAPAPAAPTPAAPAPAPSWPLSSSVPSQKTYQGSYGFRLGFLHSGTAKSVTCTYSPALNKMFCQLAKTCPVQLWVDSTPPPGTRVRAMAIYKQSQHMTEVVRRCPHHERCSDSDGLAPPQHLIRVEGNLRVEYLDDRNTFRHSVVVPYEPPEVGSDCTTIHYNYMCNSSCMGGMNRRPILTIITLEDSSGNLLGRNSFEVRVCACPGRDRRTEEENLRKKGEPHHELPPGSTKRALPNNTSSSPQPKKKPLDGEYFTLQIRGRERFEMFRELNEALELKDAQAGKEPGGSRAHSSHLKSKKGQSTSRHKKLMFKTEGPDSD
Outline: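 Using HepG2 hepatoma cells carrying cis-acting multiplexed reporters, mRNA induction is detected after a 24 h exposure. Gain- and loss-of-signal responses are fitted relative to DMSO-treated cells.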

[14] = BSK_3C_TissueFactor: BioMAP Diversity Plus: 3C Assay for Tissue Factor Biomarker Activity (AID 2282997); details: BioMAP 3C HUVEC, tissue factor biomarker readout; actives raise or lower the signal
Outline: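 ELISA read-out of Tissue Factor levels on human umbilical vein endothelium collected 24 h after chemical dosing. Gain or loss of signal was fitted relative to DMSO.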

[15] = BSK_3C_uPAR: BioMAP Diversity Plus: 3C Assay for Urokinase-type plasminogen activator receptor (uPAR) Biomarker Activity (AID 2282998); details: BioMAP 3C HUVEC, uPAR biomarker ELISA; actives raise or lower the signal
Outline: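 Endothelial primary cells of human umbilical vein origin received test chemical; 24 h later uPAR was assayed by ELISA. Fitting was bidirectional, DMSO as negative control.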

[16] = biological target: Glucocorticoid receptor (Homo sapiens) (UniProt P04150); assay: ATG_GR_TRANS: Attagene TRANS-FACTORIAL HepG2 Assay for human Glucocorticoid Receptor (GR) (AID 2282978; active = hit-call score of the fitted dose curve at least 0.9, where 1 is the maximum;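 also: activators score as hits since higher reporter transcript over DMSO is fitted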); details: HepG2 Attagene TRANS GR reporter, mRNA transcription
Chain of Glucocorticoid receptor (Homo sapiens) (P04150 whole entry, looked up, the tested form may be a part): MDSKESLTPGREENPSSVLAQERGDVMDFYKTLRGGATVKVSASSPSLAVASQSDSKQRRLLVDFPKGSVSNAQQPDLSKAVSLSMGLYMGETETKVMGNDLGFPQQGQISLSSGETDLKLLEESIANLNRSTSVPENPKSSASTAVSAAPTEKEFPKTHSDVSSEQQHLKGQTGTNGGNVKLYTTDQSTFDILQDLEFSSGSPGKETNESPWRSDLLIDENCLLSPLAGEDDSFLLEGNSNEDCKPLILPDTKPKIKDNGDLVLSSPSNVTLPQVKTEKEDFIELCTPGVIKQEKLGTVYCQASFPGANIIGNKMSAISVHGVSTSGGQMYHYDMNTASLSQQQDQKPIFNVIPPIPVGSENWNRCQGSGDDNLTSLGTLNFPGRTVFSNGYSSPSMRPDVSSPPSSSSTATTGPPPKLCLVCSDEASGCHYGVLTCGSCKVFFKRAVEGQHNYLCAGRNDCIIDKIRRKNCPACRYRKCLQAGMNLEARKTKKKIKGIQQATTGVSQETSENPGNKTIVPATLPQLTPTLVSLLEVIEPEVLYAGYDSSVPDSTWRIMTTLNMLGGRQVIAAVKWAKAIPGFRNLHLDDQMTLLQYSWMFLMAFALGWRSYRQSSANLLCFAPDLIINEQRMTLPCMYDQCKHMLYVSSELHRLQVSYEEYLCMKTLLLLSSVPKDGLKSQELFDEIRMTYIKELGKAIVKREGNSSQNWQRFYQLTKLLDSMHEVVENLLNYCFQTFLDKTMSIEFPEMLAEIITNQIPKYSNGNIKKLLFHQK
Outline: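 HepG2 transient transfection, multiple reporter units, GAL4-UAS under NR-GAL4 chimera control. 24 h treatment. Reporter mRNA by RT-PCR/CE fluorescence, DMSO as negative control.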

[17] = ATG_NF_kB_CIS: Attagene CIS-FACTORIAL HepG2 Assay for human Nuclear Factor Kappa B (NF-kB) (AID 2282991); details: HepG2 Attagene cis-factorial NF-kB reporter mRNA; actives raise or lower the signal
Outline: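 After 24 h compound incubation, transfected HepG2 cells yield total RNA; reporter cDNA is PCR-amplified, end-labelled with 6-FAM, HpaI-digested and analysed on a genetic analyser. Endogenous factor activity, DMSO-referenced bidirectional fit.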

[18] = biological target: Bile acid receptor (Homo sapiens) (UniProt Q96RI1); assay: ATG_FXR_TRANS: Attagene TRANS-FACTORIAL HepG2 Assay for Farnesoid X Receptor (FXR) (AID 2282979; active = hit-call score of the fitted dose curve at least 0.9, where 1 is the maximum;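 also: hits raise reporter mRNA above DMSO so AC50 marks FXR activation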); details: HepG2 Attagene TRANS FXR-GAL4 reporter transcription
Chain of Bile acid receptor (Homo sapiens) (Q96RI1 whole entry, looked up, the tested form may be a part): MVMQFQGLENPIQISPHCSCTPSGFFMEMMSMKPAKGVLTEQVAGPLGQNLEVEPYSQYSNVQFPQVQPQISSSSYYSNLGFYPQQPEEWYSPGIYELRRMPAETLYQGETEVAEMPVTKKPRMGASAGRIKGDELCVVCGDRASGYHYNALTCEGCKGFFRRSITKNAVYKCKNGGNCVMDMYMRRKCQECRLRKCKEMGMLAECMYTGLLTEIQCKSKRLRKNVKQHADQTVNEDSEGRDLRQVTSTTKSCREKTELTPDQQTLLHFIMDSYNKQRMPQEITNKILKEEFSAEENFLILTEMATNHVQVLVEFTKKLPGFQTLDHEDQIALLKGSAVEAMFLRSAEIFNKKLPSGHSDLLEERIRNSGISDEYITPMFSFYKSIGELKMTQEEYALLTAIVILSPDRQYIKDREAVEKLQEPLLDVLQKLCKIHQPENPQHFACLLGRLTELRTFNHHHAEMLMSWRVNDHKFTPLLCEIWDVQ
Outline: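 Transient transfection of HepG2 with multiplexed GAL4-UAS reporter units; exogenous FXR-GAL4 chimera. Dose 24 h → TriZol RNA → oligo(dT) RT → PCR, 6-FAM primer extension, HpaI cut → CE. Gain vs DMSO.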

[19] = ATG_GAL4_TRANS: Attagene TRANS-FACTORIAL HepG2 Assay for GAL4 (Internal Marker) (AID 2282976; active = hit-call score of the fitted dose curve at least 0.9, where 1 is the maximum); details: HepG2 Attagene TRANS GAL4 internal marker reporter
Outline: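 First, HepG2 cells were transfected with reporter units under GAL4-UAS control. Next, they were treated with chemical for 24 h. Finally, RNA was reverse-transcribed, PCR-amplified, FAM-labelled and resolved by capillary electrophoresis, with induction scored against DMSO.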

Measured: AC50

C[C@H]1[C@H](c2ccc(Cl)cc2)SC(=O)N1C(=O)NC1CCCCC1
active: [11] 13.5 µM | [12] 13.7 µM | [15] 13.1 µM
not listed: [16] | [17] | [18] | [19]
inactive: all other assays above

O=[N+]([O-])c1c(Cl)c(Cl)c(Cl)c(Cl)c1Cl
active: [17] 13.8 µM | [11] 4.17 µM
not listed: [2] | [4] | [6] | [18] | [19]
inactive: all other assays above

CCN(CC)C(=O)SCc1ccc(Cl)cc1
active: [11] 6.08 µM | [12] 25 µM
not listed: [4] | [6] | [19]
inactive: all other assays above

CCC(C)(NC(=O)c1cc(Cl)c(C)c(Cl)c1)C(=O)CCl (stereo not given)
active: [11] 1.64 µM | [14] 5.41 µM | [15] 14.4 µM
not listed: [4] | [19]
inactive: all other assays above

COP(=S)(OC)Oc1ccc(SC)c(C)c1
active: [3] 24.9 µM | [11] 15.5 µM
not listed: [2] | [4] | [18]
inactive: all other assays above

O=C1c2ccccc2C(=O)N1SC(Cl)(Cl)Cl
active: [11] 14.8 µM
not listed: [2] | [3] | [4] | [6] | [16] | [18] | [19]
inactive: all other assays above
